A selection: hits, their analogues and other compounds. The true share with any hit is near 21%.
Pf growth 96h – P. falciparum growth inhibition at 96 hour, primary screen for plastid delayed-death inhibitors | P. falciparum luciferase reporter growth, 96 h | AID 504834 | Potency, µM (titrated, usually from 28.7 µM), for the others: at the highest dose activity change, negative = inhibition, hits mostly inhibitors | 320,000 tested, 6.9% active; also: potency is read from the fitted curve at half-maximal effect; % is scaled to controls: 0 for no effect and ±100 for the full control effect
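P. falciparum expressing integrated firefly luciferase grown in erythrocytes (2% hematocrit, 0.05% parasitemia final) with compounds for 96 hours at 37 C, 5% CO2. Growth inhibition read as loss of luminescence after adding luciferase detection reagent.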
CHX counter – counter-screen for Shiga toxin inhibitors: cycloheximide protein synthesis inhibition | max response, % | 300,000 tested, 12% active | cell reporter, cycloheximide protein synthesis inhibition counterscreen; in the data active = max response mostly above about 13%, no sharp cut-off; inactive = mostly below about 14%; also: read at 38.3 µM for the half of the compounds with a filed dose; 0% is about no effect
Shiga inhibitor – inhibitors of Shiga toxin in Vero cells. Vero cells, Shiga toxin protein synthesis inhibition reporter. inhibition, % at 38.7 µM. 290,000 tested, 9.2% active; in the data active = inhibition mostly above about 28%, no sharp cut-off; inactive = mostly below about 43%; also: 0% is about no effect
Pf growth 48h – P. falciparum growth inhibition at 48 hours (one generation); Potency, µM (titrated, usually from 28.7 µM), without a hit: top-dose activity change, negative = inhibition, most hits filed as inhibitors; P. falciparum luciferase growth in erythrocytes, 48 h; 310,000 tested, 5.9% active; also: potency is read from the fitted curve at half-maximal effect; % is scaled to controls: 0 for no effect and ±100 for the full control effect
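A one-generation exposure of luciferase-tagged malaria parasites in RPMI 1640/Albumax erythrocyte culture, 37 C and 5% CO2. Inhibition is inferred from decreased luminescence after adding detection reagent.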
The depositor's hits bear a star; [ ] = dose if it differs, or a comment. Unless noted, calls follow the shape of the dose curve; as a rule, active = well fitted inhibition curve with a large enough effect; inconclusive = small, poorly fitted or top-dose-only effect, or another doubt; inactive = no such curve, though single readings can be large or run the other way.

How did CC(C)CCn1c(=O)c2ccccc2n2c(CN3CCOCC3)nnc12 do in these assays?
Pf growth 96h: -9.9%; CHX counter: 4.6; Shiga inhibitor: -23.4; Pf growth 48h: -25.4%

How did CN(C)C1(CNC(=O)c2ccc(Cl)c(S(=O)(=O)NCc3ccco3)c2)CCCCC1 do in these assays?
CHX counter: 22.8*; Shiga inhibitor: 38.0; Pf growth 48h: inconclusive

Results for COc1cc2ccccc2cc1C(=O)NCC(c1cccs1)N(C)C (stereo not drawn) ?
Pf growth 96h: 99.4%; CHX counter: 36.8*; Shiga inhibitor: 87.3*; Pf growth 48h: 163.5%

What do the screens show for `Cc1ccc(OCCOc2cccc(Br)c2)c([N+](=O)[O-])n1`?
Pf growth 96h: 63.6%; CHX counter: 40.0*; Shiga inhibitor: 96.0*; Pf growth 48h: 98.5%

What do the screens show for `COCCNC(=O)c1ccccc1NC(=O)CCSc1ccccc1`?
Pf growth 96h: inconclusive; CHX counter: 1.9; Shiga inhibitor: 16.7; Pf growth 48h: 2.3%

What do the screens show for `CCC(C)N(C(=O)COC(=O)COc1c(C)cc(C)cc1C)C1CCS(=O)(=O)C1` (stereo not drawn)?
Pf growth 96h: 14.6%; Pf growth 48h: 32.5%

What do the screens show for `CCN(CCn1cccn1)C(=O)c1ccc(OC2CCN(C(=O)COC)CC2)cc1`?
Pf growth 96h: inconclusive; CHX counter: 21.5*; Shiga inhibitor: 32.7; Pf growth 48h: 2.8%

Results for CCOC(=O)c1cc(C)sc1NC(=O)CSc1nnnn1C ?
Pf growth 96h: 1.65µM*; CHX counter: -2.0; Shiga inhibitor: -11.4; Pf growth 48h: -13.0%

What do the screens show for `Cn1/c(=N/N=C/c2ccccn2)sc2ccccc21`?
Pf growth 96h: 244.0%; CHX counter: 51.1*; Shiga inhibitor: 91.5*; Pf growth 48h: 209.5%

What do the screens show for `COc1ccc2[nH]c(=O)c(CN(c3ccc(C)c(C)c3)S(C)(=O)=O)cc2c1`?
Pf growth 96h: 6.57µM*; CHX counter: -3.2; Shiga inhibitor: -8.5; Pf growth 48h: -21.2%

What do the screens show for `Cn1nc([N+](=O)[O-])nc1Oc1ccccc1F`?
Pf growth 96h: 13.1µM*; CHX counter: 0.7; Shiga inhibitor: -6.1; Pf growth 48h: -1.4%

Results for Cc1nn(C)c(C)c1S(=O)(=O)N(CC(=O)NCCCN1CC(C)CC(C)C1)c1ccc(C(C)C)cc1 (stereo not drawn) ?
Pf growth 96h: -6.8%; CHX counter: 8.5; Shiga inhibitor: 13.9; Pf growth 48h: inconclusive

What do the screens show for `CSc1ccccc1NC(=O)CN1CC(C)OC(C)C1` (stereo not drawn)?
Pf growth 96h: -21.5%; CHX counter: 7.2; Shiga inhibitor: -3.6; Pf growth 48h: -22.5%

What do the screens show for `N#Cc1cccc(NC(=O)CNc2cccc(S(=O)(=O)N3CCCCC3)c2)c1`?
Pf growth 96h: inconclusive; Pf growth 48h: 14.7µM*

What do the screens show for `O=Nc1c(-c2c(O)[nH]c3cc(Br)ccc23)[nH]c2ccccc12`?
Pf growth 96h: 4.65µM*; CHX counter: 29.8*; Shiga inhibitor: 29.8*; Pf growth 48h: 4.15µM*

Results for O=C(CNc1cc([N+](=O)[O-])ccc1NCCO)Nc1cccc(S(=O)(=O)N2CCCCC2)c1 ?
Pf growth 96h: -29.3%; Pf growth 48h: inconclusive

What do the screens show for `CCOC(=O)C(=CNc1cc(C(F)(F)F)ccc1N1CCOCC1)C(=O)OCC`?
Pf growth 96h: inconclusive; CHX counter: -1.8; Shiga inhibitor: -3.5; Pf growth 48h: 4.15µM*

What do the screens show for `NCCCC[C@H]1CNC(=O)C(=O)N1CCC12CC3CC(CC(C3)C1)C2`?
Pf growth 96h: 7.38µM*; CHX counter: -3.3; Shiga inhibitor: 1.8; Pf growth 48h: 11.7µM*

How did CC(C)C(NC(=O)c1ccccc1F)C(=O)NCc1ccc(F)cc1 (stereo not drawn) do in these assays?
Pf growth 96h: 21.0%; CHX counter: -4.6; Shiga inhibitor: -8.3; Pf growth 48h: 6.9%

What do the screens show for `CCOc1nc(Nc2ccc(OC)c(Cl)c2)nc(OCC)n1`?
Pf growth 96h: 13.1µM*; CHX counter: -1.7; Shiga inhibitor: -11.7

How did CN(C)S(=O)(=O)Oc1cccc(C(=O)Nc2ccc([N+](=O)[O-])cc2)c1 do in these assays?
Pf growth 96h: 40.6%; CHX counter: 50.1*; Shiga inhibitor: 78.5*; Pf growth 48h: 44.9%

What do the screens show for `CCCC(=O)c1ccc(N2CCCCCC2)c(F)c1`?
Pf growth 96h: -23.5%; CHX counter: 39.9*; Shiga inhibitor: 68.0*; Pf growth 48h: 45.0%

Results for COc1cccc2c1OCC(C(=O)Nc1nccs1)=C2 ?
Pf growth 96h: -4.7%; CHX counter: 40.7*; Shiga inhibitor: 107.8*; Pf growth 48h: -6.4%[0.00184 µM]

How did CC(C)(C)NC(=O)CSc1nc2cccnc2n1C1CCCCC1 do in these assays?
Pf growth 96h: 59.3%; CHX counter: -0.7; Shiga inhibitor: -9.2; Pf growth 48h: inconclusive

How did CCC(OC(=O)c1ccco1)C(=O)NC1CCCC1 (stereo not drawn) do in these assays?
Pf growth 96h: 3.0%; CHX counter: -1.1; Shiga inhibitor: -6.3; Pf growth 48h: 26.3%

How did O=C(O)COc1ccccc1/C=C1\SC(=Nc2ccc(F)cc2)N(c2ccc(F)cc2)C1=O do in these assays?
Pf growth 96h: inconclusive; CHX counter: 2.4; Shiga inhibitor: 5.0; Pf growth 48h: 10.4µM*

What do the screens show for `Cc1ccc(N(CC(=O)NCCSc2ccccn2)S(C)(=O)=O)cc1`?
Pf growth 96h: 55.6%; CHX counter: 2.0; Shiga inhibitor: 21.0; Pf growth 48h: -19.9%

Results for O=C(Nc1c(C(=O)Nc2ccccc2)cnn1-c1ccccc1)c1ccco1 ?
Pf growth 96h: 1.9%; CHX counter: -2.0; Shiga inhibitor: -2.9; Pf growth 48h: 97.7%

How did Cc1[nH]c2ccccc2c1/C=N/Nc1cccc(C(=O)O)c1 do in these assays?
Pf growth 96h: inactive; CHX counter: 61.4*; Shiga inhibitor: 128.1*; Pf growth 48h: inactive

What do the screens show for `C=CCNC(=O)c1ccc(-c2nc(-c3ccc(Cl)cc3Cl)cs2)cc1`?
Pf growth 96h: 8.5%; CHX counter: 3.6; Shiga inhibitor: 9.5; Pf growth 48h: -20.7%

What do the screens show for `CCNC(=O)/C(C#N)=C/c1c(N2CCN(c3cccc(Cl)c3)CC2)nc2c(C)cccn2c1=O`?
Pf growth 96h: inconclusive; CHX counter: -1.8; Shiga inhibitor: -5.2; Pf growth 48h: 11.7µM*

What do the screens show for `Cc1ccc(S(=O)(=O)N(C)C)cc1NC(=O)C1CCCN(C(=O)c2ccc(Cl)cc2)C1` (stereo not drawn)?
Pf growth 96h: 4.65µM*; Pf growth 48h: 7.38µM*

What do the screens show for `Cc1ccc(C)c(SCC(=O)Nc2cccc(S(=O)(=O)NC3=NCCCCC3)c2)c1`?
Pf growth 96h: -25.7%; CHX counter: -3.6; Shiga inhibitor: 13.1; Pf growth 48h: 9.6%

What do the screens show for `O=C(Cn1ccc(NC(=O)OCc2ccccc2)nc1=O)NCc1ccc2[nH]ccc2c1`?
Pf growth 96h: -0.1%; Pf growth 48h: 1.3%

What do the screens show for `COC(=O)c1ccc(C23CC4(C2)[C@H](CN(C)[C@@H]4c2ccccc2)C3c2ccc(C(F)(F)F)cc2)cc1` (stereo partly drawn)?
Pf growth 96h: inconclusive; CHX counter: -4.7; Shiga inhibitor: -21.3; Pf growth 48h: 10.4µM*

What do the screens show for `CC1Cc2cc(S(=O)(=O)CCC(=O)N3CCN(c4ccccc4)CC3)ccc2N1C(=O)C1CC1` (stereo not drawn)?
Pf growth 96h: 9.28µM*; CHX counter: 7.2; Shiga inhibitor: 0.9; Pf growth 48h: -12.0%

Results for Cn1cc(Cl)c(C(=O)OCC(=O)c2ccccc2)n1 ?
Pf growth 96h: 13.1µM*; CHX counter: 27.4*; Shiga inhibitor: 36.0*; Pf growth 48h: 30.2%

How did CC(C(=O)N1CCCCC1)N(C)CC(=O)Nc1cccc(F)c1 (stereo not drawn) do in these assays?
Pf growth 96h: -7.3%; Pf growth 48h: 3.1%

High-throughput results: PubChem BioAssay, National Center for Advancing Translational Sciences (NCATS)
